Reference: the supplement of paper PMC6992640

test system: WHIM30 (cells of a triple-negative basal-like breast cancer xenograft); assay: cell viability of combination (% of vehicle); higher = less cytotoxic; conditions: 1 µM; 72 h; partner dose: 10 nM
Experimental: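 PDX cells were treated for 72 h with each drug at 1 µM plus carfilzomib (10 nM; 100 nM for WHIM2). Luciferase viability is expressed as percent of vehicle.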

| SMILES | cell viability of combination |
| --- | --- |
| Cc1cc(Nc2ncc(Cl)c(Nc3ccccc3S(=O)(=O)C(C)C)n2)c(OC(C)C)cc1C1CCNCC1 + CC(C)C[C@H](NC(=O)[C@H](CCc1ccccc1)NC(=O)CN1CCOCC1)C(=O)N[C@@H](Cc1ccccc1)C(=O)N[C@@H](CC(C)C)C(=O)[C@@]1(C)CO1 [Carfilzomib] | 7.66 |
| COC(=O)NC(C(=O)NC(Cc1ccccc1)C(O)CN(Cc1ccc(-c2ccccn2)cc1)NC(=O)C(NC(=O)OC)C(C)(C)C)C(C)(C)C (centres undefined) [Atazanavir] + CC(C)C[C@H](NC(=O)[C@H](CCc1ccccc1)NC(=O)CN1CCOCC1)C(=O)N[C@@H](Cc1ccccc1)C(=O)N[C@@H](CC(C)C)C(=O)[C@@]1(C)CO1 [Carfilzomib] | 24.5 |
| CCC(NC(=O)C(C)NC)C(=O)N1CC(O)CC1Cc1c(-c2[nH]c3cc(F)ccc3c2CC2CC(O)CN2C(=O)C(CC)NC(=O)C(C)NC)[nH]c2cc(F)ccc12 (centres undefined) + CC(C)C[C@H](NC(=O)[C@H](CCc1ccccc1)NC(=O)CN1CCOCC1)C(=O)N[C@@H](Cc1ccccc1)C(=O)N[C@@H](CC(C)C)C(=O)[C@@]1(C)CO1 [Carfilzomib] | 11.4 |
| C=CC(=O)N1CCC(Oc2cc3c(Nc4ccc(Cl)c(Cl)c4F)ncnc3cc2OC)CC1 [Poziotinib] + CC(C)C[C@H](NC(=O)[C@H](CCc1ccccc1)NC(=O)CN1CCOCC1)C(=O)N[C@@H](Cc1ccccc1)C(=O)N[C@@H](CC(C)C)C(=O)[C@@]1(C)CO1 [Carfilzomib] | 8.92 |
